PubChem BioAssay AID720690 (Broad Institute, 2013)
Potency and affinity values are given separately. Activity calls are given as the source filed them.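 The calls were made as follows: active = every repeat run showing a signal drop whose fitted half-maximal concentration is at most twice the top tested concentration; inconclusive = repeat runs disagree, or flat partial drop, or poor fit; inactive = the rest.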

Assay: general mammalian cell viability loss – activator set, cherry-pick, cytotoxicity control for miR-122 modulator project, dose response (AID 720690)
Conditions: HEK293T viability, CellTiter-Glo luminescence, 48 h; series mostly up to 26 µM

| Structure (SMILES) | outcome |
| --- | --- |
| CCOC(=O)c1nc(C)n(-c2ccc(Cl)cc2Cl)n1 | inactive |
| COc1cccc(CNC(=O)C[C@H]2CC[C@@H]3[C@@H](COc4ccc(NC(C)=O)cc4C(=O)N3C)O2)c1 | inactive |
| CC(C)CC#Cc1ccc2c(c1)O[C@H](CN(C)C(=O)c1cnccn1)[C@H](C)CN([C@@H](C)CO)S2(=O)=O | inactive |
| CCCNC(=O)Nc1ccc2c(c1)C(=O)N(C)[C@H]1CC[C@@H](CC(=O)NCC3CCCCC3)O[C@@H]1CO2 | inactive |
| C/C=C/c1ccc([C@H]2[C@@H](CNC(=O)c3ccncc3)N(C(=O)CC)[C@H]2CO)cc1 | inactive |
| CN1C(=O)c2cc(NC(=O)Nc3ccccc3F)ccc2OC[C@@H]2O[C@H](CC(=O)O)CC[C@@H]21 | inactive |
| CCNC(=O)Nc1ccc2c(c1)C(=O)N(C)[C@H]1CC[C@@H](CC(=O)NCCOC)O[C@@H]1CO2 | inactive |
| CNC[C@@H]1Oc2cc(C#CC3CCCC3)ccc2S(=O)(=O)N([C@@H](C)CO)C[C@@H]1C | inactive |
| COCC(=O)N(C[C@@H]1N[C@H](CO)[C@H]1c1ccc(C2=CCCC2)cc1)C(C)C | inactive |
| COCC(=O)NC[C@@H]1[C@H](c2ccc(C3=CCCC3)cc2)[C@@H](CO)N1C(=O)C1CC1 | inactive |
| C/C=C/c1ccc([C@@H]2[C@@H](CO)N[C@@H]2CN(C(=O)C2CCCC2)C(C)C)cc1 | inactive |
| Cc1cccc(NC(=O)Nc2ccc3c(c2)C(=O)N(C)[C@@H]2CC[C@@H](CC(=O)NCc4ccccc4Cl)O[C@H]2CO3)c1 | inactive |
| N#Cc1ccc(C(=O)Nc2ccc(N3CCN(C(=O)c4ccco4)CC3)cc2)c(F)c1 | inactive |
